Test results: PubChem BioAssay (NCATS)
Records with an inconclusive call do not appear. Calls of active or inactive are those of the source. Unless noted, the call rests on the fitted dose curve; in most records, active means well fitted curve in the direction sought with a large enough effect; inconclusive means small, poorly fitted or top-dose-only effect, or another doubt; inactive means no such curve, though single readings can be large or run the other way.

Experiment: qHTS Assay for Identifying Gametocytocidal Compounds (AID 743244); further: potency means the concentration at half of the fitted maximal effect;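 on max response: on the % scale 0 is the no-effect control and ±100 the full control effect; actives lower the fluorescent signal which means gametocytes are killed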
Conditions: P. falciparum 3D7 stage III-V gametocytes, alamarBlue, 72 h; max response: stronger effect = lower value
Outline: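 A resazurin-based viability read-out was applied to mature P. falciparum gametocytes: 72 h compound treatment, then 24 h dye incubation, with falling fluorescence signalling gametocytocidal effect.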

Structure (SMILES) | max response | Potency
CC(C)[C@]12O[C@H]1[C@@H]1O[C@]13[C@]1(O[C@H]1C[C@H]1C4=C(CC[C@@]13C)C(=O)OC4)[C@@H]2O | -3.04% (inactive) | –
CN[C@@H](C)C(=O)N[C@H]1CCCC[C@H]2CC[C@@H](C(=O)N[C@@H](c3ccccc3)c3cn(CCCCc4ccc(CCCCn5cc([C@@H](NC(=O)[C@@H]6CC[C@@H]7CCCC[C@H](NC(=O)[C@H](C)NC)C(=O)N76)c6ccccc6)nn5)cc4)nn3)N2C1=O | – | 2640 nM (active)
CC(=O)Nc1ccc(OC[C@](C)(O)C(=O)Nc2ccc([N+](=O)[O-])c(C(F)(F)F)c2)cc1 | 0.149% (inactive) | –
Clc1ccc(C(c2ccc(Cl)cc2)n2cc[n+](CC(OCc3ccc(Cl)cc3Cl)c3ccc(Cl)cc3Cl)c2)cc1 (stereo unspecified) | – | 1000 nM (active)
Cc1c(C(=O)Nc2cccc(C(F)(F)F)c2)cc(-c2ccccc2)n1CCCN1CCOCC1 | 12.4% (inactive) | –
CC[N+]1(CCOC(=O)C(O)(c2ccccc2)c2ccccc2)CCCCC1 | 2.2% (inactive) | –
C=CCON=C(C[C@H]1O[C@@H]2O[C@]3(C)CC[C@@H]4[C@H](C)CC[C@@H]([C@H]1C)[C@@]24OO3)[C@H]1O[C@@H]2O[C@]3(C)CC[C@H]4[C@H](C)CC[C@@H]([C@@H]1C)[C@@]24OO3 | – | 8.3 nM (active)
O=C(Oc1ccc([N+](=O)[O-])cc1)N1CCC(C(O)(c2ccc3c(c2)OCO3)c2ccc3c(c2)OCO3)CC1 | -4.93% (inactive) | –
CN1CC[C@@H](c2c(O)cc(O)c3c(=O)cc(-c4ccccc4Cl)oc23)[C@@H](O)C1 | 13.4% (inactive) | –
NC1=NC(=O)N2CC12 (stereo unspecified) | -4.05% (inactive) | –
Cc1ccccc1-n1c(Cn2cnc3c(N)ncnc32)nc2cccc(C)c2c1=O | 15.4% (inactive) | –
O=C(Nc1cc(C(F)(F)F)cc(C(F)(F)F)c1)c1cc(Cl)ccc1O | – | 7430 nM (active)
CO[C@H]1C=CC=C(C)C(=O)NC2=CC(=O)C(NCCN(C)C)=C(C[C@@H](C)C[C@H](OC)[C@@H](O)[C@@H](C)C=C(C)[C@@H]1OC(N)=O)C2=O | – | 46.9 nM (active)
Cc1nc(-c2ccc(-c3ccc(C(=O)N4CCc5cc6c(cc54)C4(CCN(C)CC4)CO6)cc3)c(C)c2)no1 | -4.85% (inactive) | –
COCCn1c2c([n+](Cc3cnccn3)c1C)C(=O)c1ccccc1C2=O | – | 372 nM (active)
O=C(O)c1ccc(O)c2ncc(N3CCOCC3)cc12 | – | 9350 nM (active)
CC[C@@H](C(=O)O)C1CC[C@H](C)C([C@@H](C)[C@H](O)[C@H](C)C(=O)[C@H](CC)C2O[C@]3(C=C[C@@H](O)[C@]4(CC[C@@](C)(C5CC[C@](O)(CC)[C@H](C)O5)O4)O3)[C@H](C)C[C@@H]2C)O1 (stereo partly specified) | – | 52.6 nM (active)
C[C@@]12O[C@@H](C[C@]1(O)CO)n1c3ccccc3c3c4c(c5c6ccccc6n2c5c31)CNC4=O | – | 5900 nM (active)
COc1ccc2c(c1)CC[C@H]1[C@@H]2CC[C@]2(C)[C@@H](NCCCCCCN3C(=O)C=CC3=O)CC[C@H]12 | – | 9350 nM (active)
CC1CC(C)C(=O)C(C(O)CC2CC(=O)NC(=O)C2)C1 (stereo unspecified) | – | 1520 nM (active)

Experiment: qHTS profiling for inhibitors of Plasmodium falciparum (DD2) proliferation (AID 743323; call rule not given here)
Conditions: lower = more inhibition; at 28.7 µM (top of the series) unless noted
Outline: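 SYBR Green fluorescence (ex 485, em 535 nm) of lysed cultures gives parasite DNA content; wells normalized to artemisinin (0.29 uM) and DMSO controls. Infected red cells: 0.3% parasitemia, 2.5% hematocrit, 72 h, 37 C.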

Structure (SMILES) | activity, percent of control
CC(C)[C@]12O[C@H]1[C@@H]1O[C@]13[C@]1(O[C@H]1C[C@H]1C4=C(CC[C@@]13C)C(=O)OC4)[C@@H]2O | 96.4%
CC(=O)Nc1ccc(OC[C@](C)(O)C(=O)Nc2ccc([N+](=O)[O-])c(C(F)(F)F)c2)cc1 | 97.8%
C1=CCOCc2cc(ccc2OCCN2CCCC2)Nc2nccc(n2)-c2cccc(c2)OCC1 | 107%
CCCCN1CCC(CNC(=O)c2c3n(c4ccccc24)CCCO3)CC1 | 54.7%
Cc1c(C(=O)Nc2cccc(C(F)(F)F)c2)cc(-c2ccccc2)n1CCCN1CCOCC1 | 17.4%
CC(C)(C)c1[nH]cnc1C=c1[nH]c(=O)c(=Cc2ccccc2)[nH]c1=O | 49.6%
C=CCON=C(C[C@H]1O[C@@H]2O[C@]3(C)CC[C@@H]4[C@H](C)CC[C@@H]([C@H]1C)[C@@]24OO3)[C@H]1O[C@@H]2O[C@]3(C)CC[C@H]4[C@H](C)CC[C@@H]([C@@H]1C)[C@@]24OO3 | 0.0103%
Nc1nc(-c2nn(Cc3ccccc3F)c3ncccc23)nc(N)c1N1CCOCC1 | 94.1%
CC(C)[C@H]1C(=O)N[C@H](CO)Cc2c[nH]c3cccc(c23)N1C | 97.3%
O=C(Oc1ccc([N+](=O)[O-])cc1)N1CCC(C(O)(c2ccc3c(c2)OCO3)c2ccc3c(c2)OCO3)CC1 | 90.2%
Cc1ccccc1-n1c(Cn2cnc3c(N)ncnc32)nc2cccc(C)c2c1=O | 37.6%
CC[C@H](CO)Nc1nc(NCc2ccccc2)c2ncn(C(C)C)c2n1 | 50.4%
Cc1nc(-c2ccc(-c3ccc(C(=O)N4CCc5cc6c(cc54)C4(CCN(C)CC4)CO6)cc3)c(C)c2)no1 | 63.3%
O=C(O)c1ccc(O)c2ncc(N3CCOCC3)cc12 | 35.5%
COc1ccc2c(c1)CC[C@H]1[C@@H]2CC[C@]2(C)[C@@H](NCCCCCCN3C(=O)C=CC3=O)CC[C@H]12 | 73.1%
CC1CC(C)C(=O)C(C(O)CC2CC(=O)NC(=O)C2)C1 (stereo unspecified) | 0.244% [at 57.5 µM]
